# An excerpt weighted towards active compounds, which were near 2.6% of everything screened.
# CRFBP-R2 block: antagonists of CRF-BP/CRF-R2 complex, primary screen, cell-based, HEK293, calcium dye fluorescence, uHTS; AID 588475, 2011; CRF-induced calcium fluorescence; inhibition, % at 11.8 µM; hit rate 0.59% among 350,000;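 active = inhibition of the ligand-induced calcium signal above about 50% at the single tested concentration, limit read from the data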
# PHOSPHO1 inh: PubChem AID 1565 | recombinant PHOSPHO1, absorbance phosphatase assay | inhibition, % at 13.3 µM | Phosphoethanolamine/phosphocholine phosphatase (Homo sapiens), Q8TCT1 | hit rate 1.1% among 290,000; in the data active = inhibition above about 60%
# MLLE-PAM2 inh: inhibitors of PABP1 MLLE–PAM2 peptide binding, primary screen, biochemical, fluorescence polarization, FITC-PAM2, GST-MLLE | Polyadenylate-binding protein 1 (Homo sapiens), P11940 | hit rate 0.36% among 360,000 | inhibition, % at 20 µM; in the data active = inhibition above about 35%, passing the limit was not always enough;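 note: plate controls were DMSO wells with GST-MLLE for no effect and wells lacking GST-MLLE protein for full effect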
# Target sequence (P11940 whole entry, looked up): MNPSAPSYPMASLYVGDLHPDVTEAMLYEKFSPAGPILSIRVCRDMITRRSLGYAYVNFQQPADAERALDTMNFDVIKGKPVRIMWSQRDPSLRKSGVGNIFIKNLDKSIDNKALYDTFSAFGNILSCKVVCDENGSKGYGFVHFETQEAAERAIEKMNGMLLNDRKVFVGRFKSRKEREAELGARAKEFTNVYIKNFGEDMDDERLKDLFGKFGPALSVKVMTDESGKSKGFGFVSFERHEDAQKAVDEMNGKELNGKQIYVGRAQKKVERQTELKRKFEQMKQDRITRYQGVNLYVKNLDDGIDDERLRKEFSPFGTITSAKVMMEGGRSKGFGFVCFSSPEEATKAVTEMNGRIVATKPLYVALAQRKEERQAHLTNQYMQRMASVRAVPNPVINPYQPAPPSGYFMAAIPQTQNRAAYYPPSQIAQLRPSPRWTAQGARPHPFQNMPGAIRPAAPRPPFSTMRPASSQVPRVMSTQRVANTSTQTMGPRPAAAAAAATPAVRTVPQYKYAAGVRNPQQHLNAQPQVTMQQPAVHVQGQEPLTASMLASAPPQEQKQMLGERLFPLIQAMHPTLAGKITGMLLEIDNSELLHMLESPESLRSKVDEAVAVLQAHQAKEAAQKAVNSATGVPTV
# eIF4H FP inh: human eIF4H binding inhibitors, primary screen, translation initiation inhibitor project, biochemical, uHTS, fluorescence polarization; Eukaryotic translation initiation factor 4H (Homo sapiens), Q15056; eIF4H fluorescence polarization binding assay; inhibition, % at 35 µM; hit rate 0.94% among 290,000;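 note: calls also rest on retests at 20 µM and on dose response follow-up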
# PABP polyA inh: PABP poly(A) RNA binding inhibitors, primary screen, biochemical, fluorescence polarization, uHTS; Polyadenylate-binding protein 1 (Homo sapiens), P11940; inhibition, % at 35 µM; hit rate 1% among 290,000; AID 2014, 2009;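 note: calls also rest on retests at 20 µM and on dose response follow-up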
# Numbers without * were called inactive; ? = inconclusive; . = not tested or not shown; + = active, no number. Unless noted, the rule behind the calls is not given here.
SMILES,CRFBP-R2 block,PHOSPHO1 inh,MLLE-PAM2 inh,eIF4H FP inh,PABP polyA inh
CC(C)n1c(=N)c(C(=O)NCCc2ccccc2)cc2c(=O)n3ccccc3nc21,15,63*,13,-8,-8
Cc1ccc(SCc2noc(-c3c(C)noc3C)n2)cc1,52*,12,2,3,0
O=C(O)c1ccccc1C(=O)Nc1nccs1,0,-34,-4,4,-6
Fc1ccc(NC(=S)Nc2ccc(F)c(Cl)c2)cc1Cl,11,95*,29,-3,4
COC(=O)c1ccc(NC(=S)NC2CCCCC2C)cc1 (centres undefined),25,-1,14,+,117*
Cc1ccccc1-c1n[nH]c(=S)o1,15,96*,-83,-3,3
CC(C)(C)C(=O)NC(=S)NCCc1ccccc1,51*,30,14,-6,0
CC1(C)C(=O)Nc2ccccc2N1C(=O)COc1ccccc1C#N,-4,.,-28,.,.
CCCc1cc(-c2n[nH]c(=S)n2CC)cs1,15,6,-11,-8,-8
C=CCOC(=O)C1=C(C)OC(N)=C(C#N)C1c1ccc2c(c1)OCO2 (centres undefined),15,-4,11,0,-1
COCCn1c(SCC(=O)Nc2cccc(C(=O)OC)c2)nc2ccccc2c1=O,71*,7,1,-1,-2
CSc1ccc(/C=C/C(=O)N2CCN(c3ccccn3)CC2)cc1,92*,30,-4,-14,-6
Cc1cccc(S(=O)(=O)NC(=O)C2(C)CCN2C(=O)c2ccccc2CCc2ccccc2)c1 (centres undefined),.,.,-12,.,.
CCN(c1ccccc1)S(=O)(=O)c1ccc(OC)c(NC(=O)C2CC(=O)N(Cc3ccccc3)C2)c1 (centres undefined),-6,14,-13,-2,8
COc1ccc(NCc2ccc([N+](=O)[O-])s2)c(OC)c1,34,0,9,73*,+
CCNc1nc(Sc2ccc(C)cc2)cc(C(F)(F)F)n1,0,16,11,-3,-8
O=S1(=O)CC(N2CCC(c3ccccc3)CC2)CN1Cc1ccc(F)cc1 (centres undefined),.,.,3,.,.
O=C(Cn1cc([N+](=O)[O-])cn1)N1CCc2ccccc2C1,8,61*,3,-10,-8
COc1ccc(C2C(C(=O)c3cccs3)=C(O)C(=O)N2c2nncs2)cc1 (centres undefined),-303,71*,152,?,?
O=C(Cn1cc(C(=O)COc2ccccc2)c2ccccc21)NCc1ccco1,30,7,-41,36*,55
O=c1[nH]c(SCc2n[nH]c(=S)n2-c2ccccc2)nc2ccccc12,-25,-16,-3,14,6
CS(=O)(=O)C1=NSC2=NC(=O)/C(=C\c3cccn3-c3ccc(Cl)cc3)C(=N)N21,57*,-9,-24,31,-4
O=[N+]([O-])c1ccccc1SN(Cc1ccccc1)c1ccccn1,3,-5,8,58*,5.0*
CCOC(=O)c1c(N)sc(=S)c2c1CCC2,-15,60*,41*,33*,72*
CN(C)c1ncnc2c1NC1=C(S2)C(=NCCCC(=O)O)CC(C)(C)C1,52*,87*,22,2,14
SMILES,CRFBP-R2 block,PHOSPHO1 inh,MLLE-PAM2 inh,eIF4H FP inh,PABP polyA inh
Cc1c(Cl)cccc1NC(=O)CNc1ccccc1F,31,-16,2,-10,-15
COc1ccccc1C(=O)Nc1ncc2c(n1)CC(c1ccco1)CC2=O (centres undefined),0,-8,7,74*,37*
CCOc1cc2[nH]c(=S)n(Cc3ccc(C(=O)NCCCOC)cc3)c(=O)c2cc1OCC,-7,26,-132,-11,2
COC(=O)c1ccc(Cn2cnc3c(Cl)ncnc32)cc1,16,.,0,.,.
CCC(=O)NC(=S)NNC(=O)c1ccccc1[N+](=O)[O-],-13,65*,10,?,+
C/C=C/Cn1c(SC)nc2c1c(=O)[nH]c(=O)n2C,-2,71*,31,-8,12
COc1ccc(C)cc1-n1nnnc1SCn1nnc2ccccc2c1=O,4,15,46*,2,-1
COc1ccc(N2CCN(Cc3nc4scc(-c5cccs5)c4c(=O)[nH]3)CC2)cc1,-34,28,-79,44,-3
Cc1ccc(C(=O)Nn2c(O)c(C=C3N=c4ccccc4=N3)sc2=S)cc1,-9,-105,-26,?,?
CC1=NC(=O)C(N=Nc2ccccc2)N1c1ccccc1 (centres undefined),6,4,-12,0,22
CC12CCC(O)CC1=CCC1C2CCC2(C)c3[nH]ncc3CC12 (centres undefined),-11,.,-1,.,.
Cc1ccc2c(c1)c1c3n2CCN(C(=O)CN2CCN(C)CC2)C3CCC1 (centres undefined),17,23,-2,17,-2
C[n+]1cccc2cccc([O-])c21,-24,43,27,99,47*
Cc1ccc(S(=O)(=O)N2CCCCC2)cc1NC(=O)COC(=O)c1ccc2c(c1)OCO2,8,8,-3,2.0*,61
CN(C)c1ccc(N/C=C/C(=O)c2ccc(F)cc2)cc1,-9,27,-69,47*,58*
O=C(c1cccc(S(=O)(=O)NCc2ccccc2)c1)N1CCN(c2cccc(C(F)(F)F)c2)CC1,-9,5,12,16,55*
S=C(NCc1ccccn1)Nc1ccc(Br)cc1Cl,28,30,39*,-4,-2
O=C(Nc1nccs1)c1csc([C@H]2C[C@H](O)[C@@H](CO)O2)n1,.,.,-3,.,.
CCOC(=O)c1[nH]c2c(c1C)C(=O)CC(c1ccco1)C2 (centres undefined),0,2,-14,99*,8.4*
CCN1C(c2ccccc2)C(C)C(=O)C(C)C1c1ccccc1 (centres undefined),57*,-4,-1,-3,-3
COc1cccc(F)c1C(=O)NC(=O)Nc1ccc2nc(C)oc2c1,-10,33,82,82,70*
COc1ccc(C(=O)N2CCOC2CNC(=O)C(=O)NCc2ccccn2)cc1 (centres undefined),-8,.,8,.,.
O=c1[nH]cnc2c1ncn2C1CCC(CO)O1 (centres undefined),.,.,0,.,.
COc1ccc(NC(=O)CN(C)C(=O)c2cccc(NS(=O)(=O)c3ccc(Br)cc3)c2)cc1,-3,.,-2,.,.
CCOC(=O)c1[nH]c(=S)[nH]c1C,-6,.,16,.,.
CCC(C)(C)n1nnnc1C(c1cc2cc(C)ccc2[nH]c1=O)N1CCCC1 (centres undefined),-6,10,8,16,22
Cc1ccc(S(=O)(=O)N(C)C[C@H]2Oc3ncc(-c4ccccc4)cc3C(=O)N([C@@H](C)CO)C[C@@H]2C)cc1,-5,.,3,.,.
C/C=C/C(=O)OCC(=O)Nc1ccc(SC(F)F)cc1,1,20,29,+,50*
CC(Sc1nc2ccc(Br)cc2[nH]1)C(=O)O (centres undefined),8,23,3,-8,3
COc1ccccc1OCc1nn[nH]n1,11,.,-5,1,7
